Screens deposited in PubChem by Sanford-Burnham Center for Chemical Genomics.
Hits are enriched below; roughly 4.1% of the tested compounds scored in any of these assays.
NALP1 inh – inhibitors of NALP1 inflammasome in yeast; S. cerevisiae NALP1/ASC/caspase-1 growth, X-gal OD620, 72 h; inhibition, % at 10 µM; AID 2071; 280,000 tested, 0.61% active; in the data active means inhibition mostly above about 24%, no sharp cut-off; inactive means mostly below about 32%
NLRP3 yeast inh – inhibitors of NALP3 inflammasome in yeast | Yeast reconstituted NLRP3/ASC/caspase-1, beta-gal luminescence, 24 h | inhibition, % at 10 µM | 330,000 tested, 0.39% active | AID 2825;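 active means inhibition of 50% or more; inactive means inhibition below 50%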;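 further: plate controls were induced DMSO wells for no effect and uninduced yeast grown without galactose for full effect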
TIM10 inh – TIM10 yeast growth inhibition. S. cerevisiae TIM10 strain growth, BacTiter-Glo luminescence, 24 h. inhibition, % at 10 µM. 330,000 tested, 1.4% active. AID 463195;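 active means inhibition of 40% or more at the single tested concentration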;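 further: wild-type TIM10 isogenic control strain grown at permissive 25 °C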
tim23-1 inh – inhibits growth of tim23-1 mutant yeast. inhibition, % at 20 µM. S. cerevisiae tim23-1 growth, BacTiter-Glo luminescence, 24 h. 330,000 tested, 1.3% active;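 active means growth inhibition of the mutant yeast at or above 50%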;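 further: temperature-sensitive mutant grown at 25 °C; plate controls were DMSO-treated mutant yeast for no effect and medium wells lacking yeast for full effect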
tim10-1 inh – tim10-1 yeast growth inhibition; S. cerevisiae tim10-1 ts strain growth, BacTiter-Glo, 24 h; inhibition, % at 20 µM; 330,000 tested, 2.2% active; AID 463190;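 active means inhibition of at least 40%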;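 further: mutant grown at 25 °C; 0% = DMSO wells with yeast and 100% = wells holding no yeast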
tim23-1 confirm – confirmation of tim23-1 mutant yeast growth inhibitors | shares compounds with tim23-1 inh | S. cerevisiae tim23-1 growth, BacTiter-Glo luminescence, 24 h | inhibition, % at 20 µM | 4,400 tested, 83% active | AID 463218;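 active means inhibition above about 39% in either of two replicate wells at 20 µM, limit read from the data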;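 further: temperature-sensitive tim23-1 mutant grown at 25 °C; 0% = DMSO wells with yeast and 100% = medium wells without yeast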
An asterisk follows results filed as active; x = no result given.

SMILES	NALP1 inh	NLRP3 yeast inh	TIM10 inh	tim23-1 inh	tim10-1 inh	tim23-1 confirm
Oc1ccc(/C=N/Nc2cc(N3CCCC3)nc(N3CCCC3)n2)cc1	-8.0	30.0	22.3	27.3	20.4	x
COc1ccc(C2=NOC3(CC(=O)N(c4ccc(F)cc4)C3=O)C2)cc1 (stereo unspecified)	-25.7	0.1	15.9	19.8	5.9	x
S=C(NCCc1cccc(Cl)c1)NCc1ccccc1	-8.4	13.6	30.2	56.3*	35.9	34.2
CCOC(=O)c1c(NC(=O)CC)sc(C(=O)N2CCCCC2)c1C	-0.8	25.7	-3.7	0.2	-3.5	x
COc1cccc2c1C(=O)c1c(O)c3c(c(O)c1C2=O)C[C@](O)(C(C)=O)C[C@H]3O[C@@H]1C[C@@H](N)[C@@H](O)[C@@H](C)O1	x	42.5	-0.9	51.2*	3.1	43.8*
O=S(=O)(Nc1nc2ccccc2nc1NCc1ccco1)c1ccc(F)cc1	-5.9	28.7	15.0	30.6	17.2	x
CCOc1ncccc1C(=O)OCC(=O)Nc1nnc(-c2ccccc2)o1	x	6.3	-13.1	4.8	-5.9	x
N/C(=N\OC(=O)c1ccc2c(c1)OCO2)c1ccncc1	x	-6.9	-4.9	-1.0	12.8	x
O=C(NCc1csc(-c2cccs2)n1)Nc1cccc(Cl)c1	19.6	26.2	36.9	52.6*	23.6	63.7*
N/C(CC(=O)Nc1ccc(F)cc1F)=N\OC(=O)c1cccs1	2.1	-0.8	29.9	61.0*	33.7	39.6*
CC(=O)COc1cccc2ccc(/C=C/c3ccc(Br)s3)nc12	28.3	24.5	28.0	54.8*	23.6	45.5*
Cc1cccc(/C(N)=N/OC(=O)c2ccncc2)c1	-10.1	11.7	36.0	8.3	25.6	x
Cc1cccc(-n2cnc3cc(C(=O)N4CCc5ccccc54)ccc32)c1	12.0	11.4	21.6	35.2	21.3	x
O=C(NCCC1=CCCCC1)c1ccc(Cl)c(S(=O)(=O)Nc2ccccc2)c1	35.7	23.5	27.4	39.3	33.5	x
Cc1noc(C)c1CSCC(=O)N(CC(C)C)c1c(N)n(Cc2ccccc2)c(=O)[nH]c1=O	x	6.0	-5.3	-7.9	-13.7	x
O=C(COc1ccc([N+](=O)[O-])cc1)Nc1ccc(C(=O)NCc2cccnc2)cc1	10.1	4.4	7.7	-15.4	7.7	x
COC(=O)c1ccc(C(=O)OC)c(NC(=O)COC(=O)C2CC2C)c1 (stereo unspecified)	-11.5	24.8	-16.4	-9.5	-4.4	x
COc1ccc(C2Nc3cccc4cccc(c34)N2)cc1Br	28.0	10.7	25.8	55.7*	23.2	55.4*
Nc1cccc(-c2nc3ccc(C(=O)c4ccccc4)cc3[nH]2)c1	9.0	8.1	21.4	54.6*	4.2	55.8*
C=CCOc1ccccc1/C=c1\sc2nc(-c3oc4ccccc4c3C)nn2c1=O	x	0.5	0.8	24.7	23.0	x
O=C(CCC(=O)Nc1cccnc1)Nc1cccnc1	x	20.3	6.3	-3.9	7.8	x
CC1=NN(C(=O)COc2ccc(C)c(C)c2)C(O)(c2ccccc2)C1 (stereo unspecified)	10.7	3.1	-12.3	25.3	11.7	x
Cc1nn(-c2ccc(Cl)c(Cl)c2Cl)c(=O)c2ccccc12	2.6	40.4	8.1	53.7*	39.9	46.1*
CC1=C(C(=O)OC(C)C)C(c2cncc(-c3ccc(F)cc3)c2)C(C#N)=C(N)O1 (stereo unspecified)	30.8	13.9	35.4	50.4*	33.8	37.5
CN(C)c1cccc(C(=O)n2cc(C(=O)c3cc(F)ccc3O)cn2)c1	7.5	-1.1	18.4	57.2*	34.9	68.0*
SMILES	NALP1 inh	NLRP3 yeast inh	TIM10 inh	tim23-1 inh	tim10-1 inh	tim23-1 confirm
CCOc1ccc(-c2nc(N)ncc2Oc2ccc(OC)cc2)c(O)c1	-0.8	12.5	31.2	55.9*	20.7	62.5*
COc1ccc(CCNC(=O)CN(Cc2ccc(Cl)cc2)S(C)(=O)=O)cc1	5.0	3.1	-8.7	24.9	10.5	x
CN(Cc1ccccc1)C(=S)NC(=O)c1cccs1	11.1	34.3	23.5	50.9*	33.3	36.3
Cc1cc(-c2onc(C)c2C(=O)Oc2ccc(Cl)cc2)no1	-4.7	0.7	18.6	36.6	24.5	x
Cc1cc(-c2nn3c(-c4ccccc4)nnc3s2)c2ccccc2n1	37.3	10.3	27.2	17.0	30.5	x
CN(C)C=Nc1ncc2c3ccccc3n(Cc3ccccc3)c2c1C#N	13.7	10.4	5.5	3.2	11.5	x
Cn1nc(-c2ccccc2)c(C(=O)Nc2ccc(C(F)(F)F)cc2)c1Cl	4.7	8.6	-69.6	-4.4	-72.9	x
CCn1c(SCC(=O)Nc2c(C#N)cnn2-c2ccccc2)nnc1-c1cccs1	-33.9	4.8	6.7	3.3	-7.3	x
Cc1cc(C(=O)N/N=C\c2cc(C(C)(C)C)ccc2O)n[nH]1	-0.6	19.2	21.4	56.0*	32.5	55.2*
NNC(=O)c1oc2nc(-c3ccccc3)cc(-c3ccccc3)c2c1N	10.7	11.2	23.2	59.0*	39.2	-18.8
CC(C)NCCCCOc1ccccc1-c1ccccc1	30.5	9.9	8.8	-2.5	10.1	x
CCOC(=O)C(=CNNc1ccccc1)C(=O)OCC	-5.5	19.3	19.5	52.4*	39.6	79.3*
O=C(CCNS(=O)(=O)c1ccc(OC(F)(F)F)cc1)NC1CC1	x	18.0	2.8	9.8	15.2	x
OC(COc1cccc2ccccc12)CN1CCN(c2cccc(Cl)c2)CC1 (stereo unspecified)	18.2	24.5	-4.8	69.0*	3.7	-36.8
O=C(NCc1cccnc1)c1cccc(OC2CCN(Cc3ccc(CO)o3)CC2)c1	27.3	9.5	-5.0	-5.1	-2.9	x
COc1ccc(CCNC(=S)Nc2cccc(C)c2C)cc1	-0.6	11.9	22.9	50.5*	30.5	28.2
N/C(=N\OC(=O)COc1ccc(Cl)cc1Br)c1ccncc1	20.3	x	x	x	x	x
Cc1cc(OCC(=O)O/N=C(\N)c2ccccc2)ccc1Cl	17.7	x	x	x	x	x
Oc1c(Cl)cc(Cl)cc1CNc1nccs1	9.1	20.6	9.3	50.8*	-19.3	52.2*
N=c1c2c(-c3ccccc3)c(-c3ccccc3)n(Cc3ccco3)c2ncn1Cc1ccccc1	29.2	23.6	31.4	86.5*	30.1	58.7*
CC(C)(C)NC(=S)N/N=C/c1cc(Br)c(O)c(Br)c1	14.3	5.7	16.6	34.7	24.9	x
O=C(NCC1COc2ccccc2O1)c1ccc(NC(=O)c2ccco2)cc1 (stereo unspecified)	20.0	5.8	32.9	58.4*	36.5	53.3*
Cc1ccccc1C(=O)N1CCN(c2ccc(NC(=O)c3ccc([N+](=O)[O-])o3)cc2)CC1	12.8	11.4	39.7	24.1	24.6	x
Cc1ccc2c(c1)COc1c3ccc(C(=O)NC(C)C)cc3nn1-2	11.2	19.5	32.4	51.1*	27.7	47.8*
Cc1[nH]n(-c2ccccc2)c(=O)c1/C=C1\C=NN=C1c1ccccc1	-7.9	7.4	22.4	61.8*	25.9	55.1*
Cc1cccn2c(=O)c(/C=C(\C#N)C(=O)NCc3ccco3)c(N3CCCCCC3)nc12	0.7	5.4	16.8	53.4*	31.1	47.9*
COc1ccc(OC)c(/C=N/N(C)c2ccccc2)c1	0.2	6.6	9.0	22.0	20.8	x
O=C(OCc1c(-c2ccccc2)ncc2ccccc12)c1ccco1	x	36.7	28.1	55.0*	24.4	39.5
